Data on one compound can be found in ChEMBL document CHEMBL1961873, “Compounds: GSK PKIS; Assays: Nanosyn kinase panel” (2012).

Assay [1] has as its target Protein kinase C gamma type (Homo sapiens) (UniProt P05129). As to conditions: at 1 µM.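 Also: each value is an averaged percent inhibition of the enzyme.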
Assay [2] deals with T1, Protein kinase C iota type (Homo sapiens) (UniProt P41743).
T1 sequence (whole entry): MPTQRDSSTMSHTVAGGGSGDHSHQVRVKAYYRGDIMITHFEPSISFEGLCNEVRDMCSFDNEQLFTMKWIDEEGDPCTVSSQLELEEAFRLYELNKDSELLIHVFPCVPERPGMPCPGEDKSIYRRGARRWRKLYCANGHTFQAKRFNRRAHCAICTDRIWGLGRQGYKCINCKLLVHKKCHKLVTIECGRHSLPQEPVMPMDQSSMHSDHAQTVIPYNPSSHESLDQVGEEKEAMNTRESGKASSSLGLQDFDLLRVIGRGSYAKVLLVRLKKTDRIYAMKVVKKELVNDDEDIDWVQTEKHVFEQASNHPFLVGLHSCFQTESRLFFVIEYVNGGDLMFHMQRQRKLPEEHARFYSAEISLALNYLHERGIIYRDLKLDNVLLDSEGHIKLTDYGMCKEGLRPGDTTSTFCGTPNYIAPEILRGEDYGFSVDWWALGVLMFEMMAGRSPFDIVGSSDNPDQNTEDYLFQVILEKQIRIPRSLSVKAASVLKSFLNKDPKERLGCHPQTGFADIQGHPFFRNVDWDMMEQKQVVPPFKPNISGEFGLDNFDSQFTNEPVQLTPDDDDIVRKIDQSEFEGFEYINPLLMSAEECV
As to conditions: at 0.1 µM.

In assay [3] the target is T1, Protein kinase C iota type (Homo sapiens). As to conditions: at 1 µM.
Assay [4] concerns the target Protein kinase C theta type (Homo sapiens) (UniProt Q04759). As to conditions: at 0.1 µM.
Assay [5] shares this target. As to conditions: at 1 µM.
The target in assay [6] is Protein kinase C beta type (Homo sapiens) (UniProt P05771). As to conditions: at 0.1 µM.
Protein kinase C beta type (Homo sapiens), sequence (P05771 2-671 limits assumed): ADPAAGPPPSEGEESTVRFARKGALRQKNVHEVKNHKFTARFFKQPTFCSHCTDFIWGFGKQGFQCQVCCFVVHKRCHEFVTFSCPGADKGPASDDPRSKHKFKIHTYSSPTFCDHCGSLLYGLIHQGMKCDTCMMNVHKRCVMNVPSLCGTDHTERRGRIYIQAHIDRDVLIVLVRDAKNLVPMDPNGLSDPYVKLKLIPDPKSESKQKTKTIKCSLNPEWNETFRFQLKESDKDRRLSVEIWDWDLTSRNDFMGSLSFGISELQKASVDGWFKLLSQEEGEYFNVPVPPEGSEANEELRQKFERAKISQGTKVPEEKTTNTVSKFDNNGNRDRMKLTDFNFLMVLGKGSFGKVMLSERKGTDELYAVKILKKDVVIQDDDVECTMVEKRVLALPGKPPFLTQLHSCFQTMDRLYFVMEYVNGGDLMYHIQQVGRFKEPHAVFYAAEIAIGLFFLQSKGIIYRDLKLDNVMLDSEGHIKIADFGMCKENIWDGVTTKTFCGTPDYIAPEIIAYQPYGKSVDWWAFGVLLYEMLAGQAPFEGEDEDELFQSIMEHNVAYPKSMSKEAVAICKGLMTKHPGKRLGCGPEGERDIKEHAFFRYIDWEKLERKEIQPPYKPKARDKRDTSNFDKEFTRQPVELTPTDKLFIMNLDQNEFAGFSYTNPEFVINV
Assay [7] shares this target. As to conditions: at 1 µM.
For assay [8], the target named is T2, Serine/threonine-protein kinase D1 (Homo sapiens) (UniProt Q15139).
T2 sequence (whole entry): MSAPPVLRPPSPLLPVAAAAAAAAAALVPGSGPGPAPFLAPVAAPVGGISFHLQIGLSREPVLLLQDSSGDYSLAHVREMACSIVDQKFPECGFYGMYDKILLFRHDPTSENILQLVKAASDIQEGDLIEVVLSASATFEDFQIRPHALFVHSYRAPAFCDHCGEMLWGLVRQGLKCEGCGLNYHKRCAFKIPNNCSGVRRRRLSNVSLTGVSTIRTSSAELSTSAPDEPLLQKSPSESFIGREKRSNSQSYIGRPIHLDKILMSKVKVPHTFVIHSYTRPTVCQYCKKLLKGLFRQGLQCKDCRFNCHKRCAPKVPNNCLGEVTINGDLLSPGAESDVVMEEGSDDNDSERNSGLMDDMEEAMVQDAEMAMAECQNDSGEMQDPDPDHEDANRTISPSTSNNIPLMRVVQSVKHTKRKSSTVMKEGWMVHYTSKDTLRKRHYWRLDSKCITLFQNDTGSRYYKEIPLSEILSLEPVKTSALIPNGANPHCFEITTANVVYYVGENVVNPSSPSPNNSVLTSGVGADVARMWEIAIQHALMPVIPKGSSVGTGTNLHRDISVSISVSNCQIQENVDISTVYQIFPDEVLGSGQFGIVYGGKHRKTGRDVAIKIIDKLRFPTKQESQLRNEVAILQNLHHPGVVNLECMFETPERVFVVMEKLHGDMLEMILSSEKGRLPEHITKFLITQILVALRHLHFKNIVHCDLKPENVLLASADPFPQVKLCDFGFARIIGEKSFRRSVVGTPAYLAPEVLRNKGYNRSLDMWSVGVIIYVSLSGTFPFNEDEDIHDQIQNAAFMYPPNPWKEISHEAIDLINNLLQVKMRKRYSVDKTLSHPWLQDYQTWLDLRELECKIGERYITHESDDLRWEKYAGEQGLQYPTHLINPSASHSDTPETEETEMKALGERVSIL
As to conditions: at 0.1 µM.

Assay [9] has as its target T2, Serine/threonine-protein kinase D1 (Homo sapiens). As to conditions: at 1 µM.
Assay [10] addresses T3, Serine/threonine-protein kinase D2 (Homo sapiens) (UniProt Q9BZL6).
T3 sequence (whole entry): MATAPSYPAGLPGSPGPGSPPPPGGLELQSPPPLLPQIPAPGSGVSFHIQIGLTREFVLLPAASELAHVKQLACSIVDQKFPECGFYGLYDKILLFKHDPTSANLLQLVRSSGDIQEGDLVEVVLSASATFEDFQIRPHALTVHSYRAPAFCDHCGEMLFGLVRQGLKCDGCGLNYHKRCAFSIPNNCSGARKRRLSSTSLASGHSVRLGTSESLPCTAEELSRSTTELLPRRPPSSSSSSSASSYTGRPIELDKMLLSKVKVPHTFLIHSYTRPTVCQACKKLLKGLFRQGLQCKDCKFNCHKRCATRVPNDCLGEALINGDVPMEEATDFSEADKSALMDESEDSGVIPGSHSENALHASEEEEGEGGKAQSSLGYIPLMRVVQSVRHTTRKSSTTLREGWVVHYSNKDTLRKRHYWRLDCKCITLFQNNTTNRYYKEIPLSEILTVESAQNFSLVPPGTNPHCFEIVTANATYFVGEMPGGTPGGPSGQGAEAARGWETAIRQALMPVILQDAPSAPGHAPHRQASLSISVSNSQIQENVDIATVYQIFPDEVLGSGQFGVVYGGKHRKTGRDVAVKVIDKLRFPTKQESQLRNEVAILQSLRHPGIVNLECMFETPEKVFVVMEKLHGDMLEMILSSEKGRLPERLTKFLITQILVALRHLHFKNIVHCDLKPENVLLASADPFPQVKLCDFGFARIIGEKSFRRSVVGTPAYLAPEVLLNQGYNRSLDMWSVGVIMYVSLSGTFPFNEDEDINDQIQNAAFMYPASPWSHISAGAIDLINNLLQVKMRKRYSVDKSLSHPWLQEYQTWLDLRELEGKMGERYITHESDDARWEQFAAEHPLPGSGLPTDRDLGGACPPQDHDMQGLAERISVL
As to conditions: at 0.1 µM.

Assay [11] addresses T3, Serine/threonine-protein kinase D2 (Homo sapiens). As to conditions: at 1 µM.
The target of assay [12] is T4, Serine/threonine-protein kinase D3 (Homo sapiens) (UniProt O94806).
T4 sequence (whole entry): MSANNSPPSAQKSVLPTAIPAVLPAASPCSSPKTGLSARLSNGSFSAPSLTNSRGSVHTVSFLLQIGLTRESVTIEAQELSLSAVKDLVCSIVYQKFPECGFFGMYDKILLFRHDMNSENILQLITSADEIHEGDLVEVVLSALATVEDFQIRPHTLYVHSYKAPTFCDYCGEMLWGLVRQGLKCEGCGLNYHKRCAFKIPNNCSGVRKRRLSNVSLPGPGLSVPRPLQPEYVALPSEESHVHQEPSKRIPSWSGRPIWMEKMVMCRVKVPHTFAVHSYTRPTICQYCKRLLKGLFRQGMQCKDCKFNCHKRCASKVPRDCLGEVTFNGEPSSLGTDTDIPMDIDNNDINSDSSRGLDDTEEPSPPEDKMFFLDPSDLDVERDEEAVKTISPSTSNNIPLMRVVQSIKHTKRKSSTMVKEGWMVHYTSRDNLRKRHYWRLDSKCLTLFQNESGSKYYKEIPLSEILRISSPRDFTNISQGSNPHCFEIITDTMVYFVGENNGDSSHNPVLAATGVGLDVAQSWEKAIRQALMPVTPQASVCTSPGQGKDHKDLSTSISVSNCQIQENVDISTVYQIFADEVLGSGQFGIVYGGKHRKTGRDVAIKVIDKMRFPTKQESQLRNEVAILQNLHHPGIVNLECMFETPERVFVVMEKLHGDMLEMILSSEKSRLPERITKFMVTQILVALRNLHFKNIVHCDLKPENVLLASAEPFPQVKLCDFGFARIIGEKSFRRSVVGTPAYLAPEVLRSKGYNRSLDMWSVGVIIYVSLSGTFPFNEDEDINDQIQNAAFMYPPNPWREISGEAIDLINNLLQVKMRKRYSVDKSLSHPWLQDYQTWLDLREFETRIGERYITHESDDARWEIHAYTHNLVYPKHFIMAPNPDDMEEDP
As to conditions: at 0.1 µM.

For assay [13], the target named is T4, Serine/threonine-protein kinase D3 (Homo sapiens). As to conditions: at 1 µM.
Assay [14] deals with T5, cGMP-dependent protein kinase 1 (Homo sapiens) (UniProt Q13976).
T5 sequence (whole entry): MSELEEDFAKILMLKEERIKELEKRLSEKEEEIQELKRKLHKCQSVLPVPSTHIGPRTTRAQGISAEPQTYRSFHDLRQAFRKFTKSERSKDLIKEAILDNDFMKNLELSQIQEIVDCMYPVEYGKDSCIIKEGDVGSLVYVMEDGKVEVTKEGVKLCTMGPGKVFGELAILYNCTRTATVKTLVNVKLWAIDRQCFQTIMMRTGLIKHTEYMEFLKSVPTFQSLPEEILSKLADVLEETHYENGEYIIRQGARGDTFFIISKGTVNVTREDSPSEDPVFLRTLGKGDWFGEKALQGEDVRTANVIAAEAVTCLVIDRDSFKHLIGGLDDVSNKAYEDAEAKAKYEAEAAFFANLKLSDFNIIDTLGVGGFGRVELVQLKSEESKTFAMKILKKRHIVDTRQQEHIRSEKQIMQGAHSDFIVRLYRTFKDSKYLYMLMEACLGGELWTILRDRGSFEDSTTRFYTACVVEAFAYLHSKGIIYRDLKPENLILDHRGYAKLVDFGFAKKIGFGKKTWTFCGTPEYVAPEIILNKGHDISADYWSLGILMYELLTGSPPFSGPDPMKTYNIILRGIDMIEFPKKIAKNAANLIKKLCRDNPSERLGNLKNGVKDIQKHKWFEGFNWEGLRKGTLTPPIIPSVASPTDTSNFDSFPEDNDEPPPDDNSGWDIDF
As to conditions: at 0.1 µM.

The target in assay [15] is T5, cGMP-dependent protein kinase 1 (Homo sapiens). As to conditions: at 1 µM.
The target of assay [16] is T6, cGMP-dependent protein kinase 2 (Homo sapiens) (UniProt Q13237).
T6 sequence (whole entry): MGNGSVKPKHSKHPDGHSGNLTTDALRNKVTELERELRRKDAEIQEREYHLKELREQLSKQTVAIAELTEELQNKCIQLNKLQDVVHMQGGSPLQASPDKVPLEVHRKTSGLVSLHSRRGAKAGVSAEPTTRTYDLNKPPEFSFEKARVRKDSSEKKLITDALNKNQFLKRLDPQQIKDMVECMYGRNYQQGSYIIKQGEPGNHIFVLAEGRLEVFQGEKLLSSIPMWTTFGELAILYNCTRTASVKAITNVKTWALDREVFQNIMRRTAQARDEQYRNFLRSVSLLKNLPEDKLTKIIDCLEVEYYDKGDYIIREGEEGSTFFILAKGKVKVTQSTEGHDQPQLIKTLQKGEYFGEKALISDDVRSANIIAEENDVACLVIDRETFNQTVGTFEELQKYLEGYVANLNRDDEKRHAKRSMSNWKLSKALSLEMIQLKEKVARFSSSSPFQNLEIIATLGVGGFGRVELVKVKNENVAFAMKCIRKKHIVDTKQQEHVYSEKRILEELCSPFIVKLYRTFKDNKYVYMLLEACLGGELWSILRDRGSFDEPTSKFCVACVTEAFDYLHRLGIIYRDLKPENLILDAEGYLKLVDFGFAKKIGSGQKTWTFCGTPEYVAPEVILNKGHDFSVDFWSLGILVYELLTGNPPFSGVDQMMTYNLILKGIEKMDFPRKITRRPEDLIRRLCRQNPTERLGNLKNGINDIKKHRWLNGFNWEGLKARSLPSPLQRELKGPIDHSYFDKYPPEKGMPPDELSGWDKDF
As to conditions: at 0.1 µM.

Assay [17] deals with T6, cGMP-dependent protein kinase 2 (Homo sapiens). As to conditions: at 1 µM.
For assay [18], the target named is T7, cAMP-dependent protein kinase catalytic subunit PRKX (Homo sapiens) (UniProt P51817).
T7 sequence (whole entry): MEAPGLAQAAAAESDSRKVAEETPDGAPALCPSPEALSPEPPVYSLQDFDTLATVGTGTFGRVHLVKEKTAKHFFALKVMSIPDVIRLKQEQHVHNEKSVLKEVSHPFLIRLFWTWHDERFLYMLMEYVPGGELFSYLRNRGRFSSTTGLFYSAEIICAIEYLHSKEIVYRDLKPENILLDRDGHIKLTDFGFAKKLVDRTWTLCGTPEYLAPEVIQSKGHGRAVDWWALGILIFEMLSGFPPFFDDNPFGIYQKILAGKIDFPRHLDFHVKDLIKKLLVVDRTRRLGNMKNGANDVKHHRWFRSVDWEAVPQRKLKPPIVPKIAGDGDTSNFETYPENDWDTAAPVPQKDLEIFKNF
As to conditions: at 0.1 µM.

Assay [19] addresses T7, cAMP-dependent protein kinase catalytic subunit PRKX (Homo sapiens). As to conditions: at 1 µM.
In assay [20] the target is Rho-associated protein kinase 1 (Homo sapiens) (UniProt Q13464). As to conditions: at 0.1 µM.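 Also: values are mean percent inhibition of ROCK1.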
Rho-associated protein kinase 1 (Homo sapiens), sequence (Q13464 2-1354 limits assumed): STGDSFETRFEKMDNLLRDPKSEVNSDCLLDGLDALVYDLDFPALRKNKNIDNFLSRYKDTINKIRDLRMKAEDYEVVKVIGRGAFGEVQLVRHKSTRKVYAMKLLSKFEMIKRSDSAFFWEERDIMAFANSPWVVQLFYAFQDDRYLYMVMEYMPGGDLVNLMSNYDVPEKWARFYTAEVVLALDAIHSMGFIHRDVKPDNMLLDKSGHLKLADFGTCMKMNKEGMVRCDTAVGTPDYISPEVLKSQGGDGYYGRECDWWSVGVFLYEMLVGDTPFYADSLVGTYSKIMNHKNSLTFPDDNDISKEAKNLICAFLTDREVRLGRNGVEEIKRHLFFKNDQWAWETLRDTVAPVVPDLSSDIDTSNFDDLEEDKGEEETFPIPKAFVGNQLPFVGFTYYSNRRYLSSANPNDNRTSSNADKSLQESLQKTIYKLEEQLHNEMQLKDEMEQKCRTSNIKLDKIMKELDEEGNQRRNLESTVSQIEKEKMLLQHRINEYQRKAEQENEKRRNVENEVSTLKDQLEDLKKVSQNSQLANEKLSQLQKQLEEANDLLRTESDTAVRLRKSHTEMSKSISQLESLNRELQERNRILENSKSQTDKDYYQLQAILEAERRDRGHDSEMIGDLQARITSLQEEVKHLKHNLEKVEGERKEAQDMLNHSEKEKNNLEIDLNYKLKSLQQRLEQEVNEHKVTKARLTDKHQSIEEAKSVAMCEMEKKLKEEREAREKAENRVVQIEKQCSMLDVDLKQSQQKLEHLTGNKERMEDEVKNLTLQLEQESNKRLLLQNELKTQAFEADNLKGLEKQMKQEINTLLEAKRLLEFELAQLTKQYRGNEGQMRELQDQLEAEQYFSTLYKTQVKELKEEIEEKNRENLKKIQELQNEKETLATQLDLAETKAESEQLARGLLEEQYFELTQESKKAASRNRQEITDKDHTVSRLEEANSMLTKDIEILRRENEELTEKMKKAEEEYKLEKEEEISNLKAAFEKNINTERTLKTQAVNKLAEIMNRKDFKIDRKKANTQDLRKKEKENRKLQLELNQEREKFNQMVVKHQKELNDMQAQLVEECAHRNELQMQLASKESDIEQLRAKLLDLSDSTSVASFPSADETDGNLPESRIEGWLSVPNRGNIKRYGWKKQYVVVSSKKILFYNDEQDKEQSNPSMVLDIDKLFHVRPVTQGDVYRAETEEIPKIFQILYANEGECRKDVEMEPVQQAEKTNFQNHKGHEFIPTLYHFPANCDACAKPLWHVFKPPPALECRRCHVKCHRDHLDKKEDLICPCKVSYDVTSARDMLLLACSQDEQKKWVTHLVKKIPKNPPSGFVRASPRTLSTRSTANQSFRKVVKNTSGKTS

For orientation: inhibition means the relative decrease from the control value, in per cent.

Protein kinase C theta type (Homo sapiens), sequence (Q04759 whole entry, looked up): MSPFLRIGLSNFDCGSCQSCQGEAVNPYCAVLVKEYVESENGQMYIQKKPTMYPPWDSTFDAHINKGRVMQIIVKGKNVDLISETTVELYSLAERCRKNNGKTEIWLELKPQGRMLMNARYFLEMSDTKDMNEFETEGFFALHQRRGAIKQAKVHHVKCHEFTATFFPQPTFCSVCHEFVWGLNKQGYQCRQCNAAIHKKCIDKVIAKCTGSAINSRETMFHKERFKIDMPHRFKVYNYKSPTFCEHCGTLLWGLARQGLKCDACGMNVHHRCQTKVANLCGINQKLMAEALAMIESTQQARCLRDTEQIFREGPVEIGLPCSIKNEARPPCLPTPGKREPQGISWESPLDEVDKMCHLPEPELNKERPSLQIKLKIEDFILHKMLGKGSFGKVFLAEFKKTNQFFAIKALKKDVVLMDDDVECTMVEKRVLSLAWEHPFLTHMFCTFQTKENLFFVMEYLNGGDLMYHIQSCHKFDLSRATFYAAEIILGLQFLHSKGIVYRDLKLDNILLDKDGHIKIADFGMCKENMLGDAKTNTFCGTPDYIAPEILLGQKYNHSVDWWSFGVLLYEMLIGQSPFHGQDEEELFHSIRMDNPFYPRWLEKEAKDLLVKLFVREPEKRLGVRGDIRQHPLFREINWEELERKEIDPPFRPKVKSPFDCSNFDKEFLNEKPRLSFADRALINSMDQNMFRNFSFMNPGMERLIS

On to `Nc1nc(-c2cccc(Cl)c2)c(-c2ccc3ncccc3n2)s1`, for which the inhibition in [1] turned out to be 6.65%; in assay [2], 2.71%; in assay [3] it was 1.25%; in assay [4], 4.95%; in assay [5], 5.67%; in [6] it was 2.82%. The inhibition stood at 2.11% in [7]; 5.85% in assay [8]; 35% in assay [9]; 7.33% in assay [10]; 40.1% in assay [11]; 7.77% in [12]. In addition, the inhibition is 33.1% in [13]; 2.8% in assay [14]; 5.63% in assay [15]; 1.78% in assay [16]; 4.96% in [17]; 3.46% in assay [18]. In addition, the inhibition in assay [19] worked out at 5.88%; in [20], 1.58%.
